# Laboratory results: PMC11062922 (Nature Chemical Biology, 2023)
# Like-named read-outs stand apart in the source and are kept apart here.
# Legend:
# Design in all cases: species or system human, MV4-11 + K-562 + COLO205 + SK-N-BE2 + OVCAR-8
# CDK16 = conditions: read-out: apparent Kd; compound concentrations:100 nM and 1000 nM (sheet 'Samples'); n = 1
# CDK17 = conditions: read-out: apparent Kd; compound concentrations:100 nM and 1000 nM (sheet 'Samples'); n = 1
# CDK6 = conditions: read-out: apparent Kd; compound concentrations:100 nM and 1000 nM (sheet 'Samples'); n = 1
# CDK7 = conditions: read-out: apparent Kd; compound concentrations:100 nM and 1000 nM (sheet 'Samples'); n = 1
# CDK9 = conditions: read-out: apparent Kd; compound concentrations:100 nM and 1000 nM (sheet 'Samples'); n = 1
# CDKL5 = conditions: read-out: apparent Kd; compound concentrations:100 nM and 1000 nM (sheet 'Samples'); n = 1
# EPHB2 = conditions: read-out: apparent Kd; compound concentrations:100 nM and 1000 nM (sheet 'Samples'); n = 1
# ERCC2 = conditions: read-out: apparent Kd; compound concentrations:100 nM and 1000 nM (sheet 'Samples'); n = 1
# FER = conditions: read-out: apparent Kd; compound concentrations:100 nM and 1000 nM (sheet 'Samples'); n = 1
# GSK3A = conditions: read-out: apparent Kd, n = 1
# GSK3B = conditions: read-out: apparent Kd, n = 1
# ICK = conditions: read-out: apparent Kd; compound concentrations:100 nM and 1000 nM (sheet 'Samples'); n = 1
# MAPK7 = conditions: read-out: apparent Kd; compound concentrations:100 nM and 1000 nM (sheet 'Samples'); n = 1
# NQO2 = conditions: read-out: apparent Kd; compound concentrations:100 nM and 1000 nM (sheet 'Samples'); n = 1
# PDGFRB = conditions: read-out: apparent Kd; compound concentrations:100 nM and 1000 nM (sheet 'Samples'); n = 1
# TNK1 = conditions: read-out: apparent Kd; compound concentrations:100 nM and 1000 nM (sheet 'Samples'); n = 1
# TNK2 = conditions: read-out: apparent Kd; compound concentrations:100 nM and 1000 nM (sheet 'Samples'); n = 1
# CDK12 = conditions: read-out: apparent Kd; compound concentrations: 100 nM and 1000 nM (sheet 'Samples'), CATDS: 0.16242687072241299; n = 1
# CDK13 = conditions: read-out: apparent Kd; compound concentrations: 100 nM and 1000 nM (sheet 'Samples'), CATDS: 0.16446533875215399; n = 1
# MAPK10 = conditions: read-out: apparent Kd; compound concentrations: 100 nM and 1000 nM (sheet 'Samples'), CATDS: 0.33495043269217101; n = 1
# MAPK8 = conditions: read-out: apparent Kd; compound concentrations: 100 nM and 1000 nM (sheet 'Samples'), CATDS: 0.17846593111563799; n = 1
# MAPK9 = conditions: read-out: apparent Kd; compound concentrations: 100 nM and 1000 nM (sheet 'Samples'), CATDS: 0.23956411042419101; n = 1
# CDC42 = conditions: read-out: apparent Kd, n = 1
# PIK3CB = conditions: read-out: apparent Kd; compound concentrations:100 nM and 1000 nM (sheet 'Samples'); n = 1
# RAB5C = conditions: read-out: apparent Kd; compound concentrations:100 nM and 1000 nM (sheet 'Samples'); n = 1
# CSNK1A1 = conditions: read-out: apparent Kd; compound concentrations: 100 nM and 1000 nM (sheet 'Samples'), CATDS: 0.11767767323313399; n = 1
# CSNK1D = conditions: read-out: apparent Kd; compound concentrations: 100 nM and 1000 nM (sheet 'Samples'), CATDS: 0.430543569866988; n = 1
# CSNK1E = conditions: read-out: apparent Kd; compound concentrations: 100 nM and 1000 nM (sheet 'Samples'), CATDS: 0.24847771886196199; n = 1
# FLT3 = conditions: read-out: apparent Kd; compound concentrations: 100 nM and 1000 nM (sheet 'Samples'), CATDS: 0.12792168712312599; n = 1
# GAK = conditions: read-out: apparent Kd; compound concentrations: 100 nM and 1000 nM (sheet 'Samples'), CATDS: 0.12375475758879401; n = 1
# RIOK2 = conditions: read-out: apparent Kd; compound concentrations: 100 nM and 1000 nM (sheet 'Samples'), CATDS: 0.107134967231821; n = 1
# [1] = compound concentrations:100 nM and 1000 nM (sheet 'Samples')
smiles,measurement,setting,value
CN1CCC(C(=O)Nc2n[nH]c3nc(-c4ccc(O)cc4)c(Br)cc23)CC1.O=C(O)/C=C\C(=O)O [SB-732881-H],potency estimated from few doses,CDK16,531 nM
same,potency estimated from few doses,CDK17,459 nM
same,potency estimated from few doses,CDK6,786 nM
same,potency estimated from few doses,CDK7,732 nM
same,potency estimated from few doses,CDK9,234 nM
same,potency estimated from few doses,CDKL5,21 nM
same,potency estimated from few doses,EPHB2,1100 nM
same,potency estimated from few doses,ERCC2,985 nM
same,potency estimated from few doses,FER,1270 nM
same,potency estimated from few doses,GSK3A; [1],2.51 nM
same,potency estimated from few doses,GSK3B; [1],8.66 nM
same,potency estimated from few doses,ICK,1160 nM
same,potency estimated from few doses,MAPK7,1760 nM
same,potency estimated from few doses,NQO2,1590 nM
same,potency estimated from few doses,PDGFRB,1730 nM
same,potency estimated from few doses,TNK1,744 nM
same,potency estimated from few doses,TNK2,964 nM
CN(C)C/C=C/C(=O)Nc1ccc(C(=O)N2CCC[C@@H](Nc3ncc(Cl)c(-c4c[nH]c5ccccc45)n3)C2)cc1 [THZ531],potency estimated from few doses,CDK12,1800 nM
same,potency estimated from few doses,CDK13,1740 nM
same,potency estimated from few doses,MAPK10,434 nM
same,potency estimated from few doses,MAPK8,1410 nM
same,potency estimated from few doses,MAPK9,760 nM
Cn1cc(C2=C(c3cccc(N)c3)C(=O)NC2=O)c2ccccc21 [RO0317471-000],potency estimated from few doses,"CDC42; compound concentrations: 100 nM and 1000 nM (sheet 'Samples'), CATDS: 0.203680819174512",1200 nM
same,potency estimated from few doses,"GSK3A; compound concentrations: 100 nM and 1000 nM (sheet 'Samples'), CATDS: 0.53179335167556496",23.5 nM
same,potency estimated from few doses,"GSK3B; compound concentrations: 100 nM and 1000 nM (sheet 'Samples'), CATDS: 0.45250345973029299",32.2 nM
O=c1cc(N2CCOCC2)nc2n(Cc3cccc(C(F)(F)F)c3)ccn12 [GSK2297543A],potency estimated from few doses,CDC42; [1],1400 nM
same,potency estimated from few doses,PIK3CB,274 nM
same,potency estimated from few doses,RAB5C,976 nM
CCc1nn2ncccc2c1-c1ccnc(NC2CC2)n1 [GW683768X],potency estimated from few doses,"CDC42; compound concentrations: 100 nM and 1000 nM (sheet 'Samples'), CATDS: 0.112066673449154",1390 nM
same,potency estimated from few doses,CSNK1A1,1200 nM
same,potency estimated from few doses,CSNK1D,95.2 nM
same,potency estimated from few doses,CSNK1E,230 nM
same,potency estimated from few doses,FLT3,948 nM
same,potency estimated from few doses,GAK,1040 nM
same,potency estimated from few doses,RIOK2,1610 nM
